Consider 40 sequences from the supplement of paper PMC10338343.

± gives the standard deviation.

For the first assay, the system named is MILI (PIWIL2) piRISC loaded with L1MC piRNA (26 nt). Nature of the assay: pre-steady-state target cleavage rate (min^-1); guide: L1MC piRNA 5'p-UAACUAAAUACUAUGCAAGCUGUAGG; MIWI and MILI are mouse PIWI proteins and EfPiwi is from a freshwater sponge; tags in brackets are library labels; higher = faster piRNA-guided slicing of the target. The settings on record: auxiliary factor: 500 nM mouse GTSF1. The method, boiled down: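 Active affinity-purified piRISC (1 nM) loaded with one synthetic guide was mixed with a transcribed, DNA-blocked target RNA library (0.1 nM), with or without 500 nM GTSF1 partner protein, in HEPES–potassium acetate buffer at 33 °C for 0–8 or 0–960 min. Uncleaved targets were sequenced, normalised to depth and to weakly complementary targets, and pooled across three trials, with k3 capped at 0.0001 min^-1. The pre-steady-state cleavage rate was determined with a burst-and-steady-state fit.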
On to UCCUGGAUGAGCUUGCAUAGUUUUUAGUAA, for which the “pre-steady-state target cleavage rate” value amounted to 0.0181 ± 0.0068.

For UCCUGCUACAGCUUCGUUAGUAUUUAGUAA, the “pre-steady-state target cleavage rate” value is 0.154 ± 0.033.

UCCUCCUACAGCUUGCAUAGAAUUUAGAAA: the “pre-steady-state target cleavage rate” value amounted to 0.0449 ± 0.015.

For UCCUGGAUGACGUUGCAUAGUAUUUAGAAA, the “pre-steady-state target cleavage rate” value came to 0.0501 ± 0.014.

Consider UCCUGCUACAGCUUGCAUAGUAUUUAUUA, for which the “pre-steady-state target cleavage rate” value came to 0.0696 ± 0.017.

Consider UCCUGCUACAGCUUGCUUAGUAUUUACAAA, for which the “pre-steady-state target cleavage rate” value is 0.0114 ± 0.0054.

Turning to UCCUGGAUGUGCUUGCAUUGUAUUUUGUUA, the “pre-steady-state target cleavage rate” value stood at 0.0555 ± 0.015.

In the case of UCCUGGAUGUCGAACGUAUGUAUUUAUUUA, the “pre-steady-state target cleavage rate” value was less than 0.0001.

On to UCCUGGAUGUGCUUGCAUACUAUUUUGUUA, for which the “pre-steady-state target cleavage rate” value worked out at 0.00854 ± 0.0058.

Regarding UCCUGGAUGUCGAUGUCAUAGUAUUUAGUUA, the “pre-steady-state target cleavage rate” value came out at 0.0067 ± 0.0037.

With UCCUGGAACAGCUUGCAAUGUAUUUACAAA, the “pre-steady-state target cleavage rate” value came out at 0.0552 ± 0.017.

As for UCCUGGAUGAGCUUGCAUAGUAAAUAGUAA, the “pre-steady-state target cleavage rate” value worked out at 0.0816 ± 0.026.

As to UCCUGGAUCAGCUUGCAUAGUAUAAUGUUA, the “pre-steady-state target cleavage rate” value stood at 0.116 ± 0.013.

For UCCUGGAUGAGCAUGCAUAGAAUUUAGUUA, the “pre-steady-state target cleavage rate” value was determined as 0.0184 ± 0.008.

For UCCUGGAUGUCGUUGCAUAGUAUUUAGCUUA, the “pre-steady-state target cleavage rate” value came out at 0.0208 ± 0.0083.

Regarding “UCCUGGAUGUCGAAGCAUAGUAUUUAGUUC [g2:g16:cont:t1C]”, the “pre-steady-state target cleavage rate” value was found to be 0.0284 ± 0.0076.

For UCCUGGAACAGGUUGCAUAGUAUUUACUUA, the “pre-steady-state target cleavage rate” value is 0.0532 ± 0.012.

As to UCCUCCUACAGCUUGCAUAGCUAUUUAGUUA, the “pre-steady-state target cleavage rate” value was found to be 0.0126 ± 0.0058.

For UCCUGGUACAGCUUGGUUAGUAUUUAGAAA, the “pre-steady-state target cleavage rate” value worked out at 0.043 ± 0.016.

As to UCCUGGAUGUCCUUGGAUACUAUUUAGUUA, the “pre-steady-state target cleavage rate” value is 0.0119 ± 0.0061.

As for UCCUGGUACAGCUUGCAUAGUAUUUGUUA, the “pre-steady-state target cleavage rate” value turned out to be 0.0839 ± 0.022.

With UCCUGGAUCAGCUUGCAUAGAAAUUAGUUA, the “pre-steady-state target cleavage rate” value worked out at 0.0245 ± 0.0096.

As to UCCUGGAUGAGCUUGCAUAGAAUUUAGUUA, the “pre-steady-state target cleavage rate” value came out at 0.0653 ± 0.017.

In the case of UCCUGCUACAGCUUGCAUACUAUUUACAAA, the “pre-steady-state target cleavage rate” value turned out to be 0.0741 ± 0.024.

For the sequence UCCUGGAUGUCCUUGCAAUCUAUUUAGUUA, the “pre-steady-state target cleavage rate” value was 0.00463 ± 0.0037.

With UCCUGCUACAGCUUGCAUAGAUAUUAGUUA, the “pre-steady-state target cleavage rate” value turned out to be 0.0176 ± 0.0073.

Take UCCUGCUACAGCUUGGUAAGUAUUUAGUAA: the “pre-steady-state target cleavage rate” value came to 0.207 ± 0.039.

As to UCCUGGAUCAGCUUGCUAAGUAUUUAGAAA, the “pre-steady-state target cleavage rate” value is 0.0172 ± 0.006.

For UCCUGGAUGUCGUUGCAUAGUAUUUCGUUA, the “pre-steady-state target cleavage rate” value amounted to 0.0162 ± 0.0076.

Regarding UCCUGGAUGUGCUUGCAUAGUAAUUACUUA, the “pre-steady-state target cleavage rate” value was 0.00537 ± 0.0033.

In the case of UCCUGGUACAGCUUGCAUAGUAAAAAGUAA, the “pre-steady-state target cleavage rate” value came out at 0.031 ± 0.013.

As to UCCUGGAUGUGCUUGCAUAGUAUUAAGAUA, the “pre-steady-state target cleavage rate” value came to 0.00523 ± 0.0046.

Turning to UCCUGGAUGUCGAUGCAUAGUAUUUAAUUA, the “pre-steady-state target cleavage rate” value stood at 0.0256 ± 0.0092.

With UCCUGGAUGUCGAAGCACAGUAUUUAGUUA, the “pre-steady-state target cleavage rate” value was found to be 0.00819 ± 0.0038.

As for UCCUGGAUGUGCUUGCAAACUAUUUAGUUA, the “pre-steady-state target cleavage rate” value is 0.00852 ± 0.0038.

Staying with this assay, now noted: auxiliary factor: none (no GTSF1).
With UCCUGGAUGUCGAACGAAAGUAUUUAGUAA, the “pre-steady-state target cleavage rate” value is less than 0.0001.

UCCUGGAUGUCGAACGAUAGUGAUUUAGUUA: the “pre-steady-state target cleavage rate” value is less than 0.0001.

In the case of UCCUGGAUGUCGAACGUAAGUAAUUAGUUA, the “pre-steady-state target cleavage rate” value was less than 0.0001.

On to UCCUGGAUGUCGAACGUAUCUAUUUAGUCUA, for which the “pre-steady-state target cleavage rate” value is less than 0.0001.

With UCCUGGAUGUCGAACGAAUCUAUUUAGUUA, the “pre-steady-state target cleavage rate” value was less than 0.0001.
